The nature of experiment [1]: hit retest on RPL19A-GFP reporter strain – cell-based, S. cerevisiae, flow cytometry, cherry picks, mother/daughter gates, confirmation (AID 2270;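 active means GFP response below 50% of the DMSO control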). As to conditions: 3 h, at 10 µM, stronger effect = lower value, 100 = same GFP as DMSO wells. In general terms: In flow cytometry, cells or beads pass a laser one at a time.
A short description of experiment [2]: yeast TOR pathway reporter LAP4-GFP change – cell-based, cherry picks, flow cytometry, mother/daughter gates, confirmation (AID 2271;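 active means GFP response above 150% of the DMSO control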;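 further: ratio of sample to DMSO plate mean so 100% equals DMSO level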). As to conditions: S. cerevisiae LAP4-GFP strain, 3 h, at 10 µM, stronger effect = higher value, 100 means same as DMSO control.
Experiment [3] in a line: TOR pathway reporter MEP2-GFP, retest of hits – S. cerevisiae, flow cytometry GFP, cherry picks, confirmation (AID 2272;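 active means GFP response above 150% of the DMSO control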;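 further: ratio of well signal to plate DMSO mean so 100% equals DMSO level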). As to conditions: S. cerevisiae MEP2-GFP strain, 3 h, at 10 µM, stronger effect = higher value.
Experiment [4] in a line: yeast AGP1-GFP fluorescence change, single-dose – cell-based, flow cytometry, S. cerevisiae, cherry picks, confirmation (AID 2273).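 Further: median GFP channel fluorescence over the whole cell population gate.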 As to conditions: S. cerevisiae AGP1-GFP strain, 3 h, at 10 µM.
The nature of experiment [5]: TOR pathway CIT2 reporter hit retest – S. cerevisiae, GFP fusion, cherry picks, mother/daughter gates, confirmation (AID 2274). As to conditions: S. cerevisiae CIT2-GFP strain, flow cytometry, 3 h, at 10 µM, stronger effect = higher value.
The nature of experiment [6]: green-channel fluorescence artefact in S. cerevisiae – s288c strain, artefact control for yeast TOR pathway GFP screen, dose response (AID 2757;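 active means fluorescence span over the dose series, or activity score, above about 33, limit read from the data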;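 further: thousands of bead-calibrated equivalent soluble fluorophore molecules from median cell fluorescence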). As to conditions: 520 nm autofluorescence, flow cytometry, 3 h, at 33 µM, stronger effect = higher value, zero means same as solvent-only cells.
[7] abbreviates: measured here: daughter cell gate.
Setting [8] is: measured here: mother cell gate.
[9] abbreviates: measured here: daughter cell gate response.
Where [10] appears, read: measured here: mother cell gate response.

Data on 15 compounds can be found in PubChem BioAssay.

The other results are listed elsewhere or left out. Activity calls are given as the source filed them.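 How the source made its calls, unless noted: active means GFP response above 150% of the DMSO level; inconclusive means fewer than 70 events counted for a yeast strain; inactive means the rest.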

Take `C[n+]1ccc(/C=C/c2c[nH]c3ccccc23)cc1`: the GFP response vs DMSO was 107% (inactive) in experiment [1], 105% in experiment [1] (setting [7]), 107% in experiment [1] (setting [8]) and 187% (active) in experiment [3]. The GFP response relative to DMSO is 143% (inactive) in experiment [2], 143% in experiment [2] (setting [9]) and 143% in experiment [2] (setting [10]). The GFP response, % of DMSO is 107% (inactive) in experiment [4], 145% (inactive) in experiment [5], 142% in experiment [5] (setting [7]) and 146% in experiment [5] (setting [8]). Besides, in experiment [6], the fluorescence change (kMESF span) was 5.54 (inactive).

Turning to `Cc1cc(NC(=O)c2cc3ccccc3o2)ccc1NC(=O)c1ccccc1`, the GFP response vs DMSO in experiment [1] was 98.4% (inactive); in experiment [1] (setting [7]), 97.4%; in experiment [1] (setting [8]) it was 99.8%; in experiment [3], 102% (inactive). The figures for the GFP response relative to DMSO in experiment [2], in experiment [2] (setting [9]) and in experiment [2] (setting [10]) were 95.4% (inactive), 94.4% and 96.1%, respectively. Further, the GFP response, % of DMSO in experiment [4] is 95.4% (inactive); in experiment [5], 101% (inactive); in experiment [5] (setting [7]) it was 101%; in experiment [5] (setting [8]), 99.7%.

Regarding `CCN1/C(=C/C(C)=C/c2sc3ccccc3[n+]2CC)Sc2ccccc21`, the GFP response vs DMSO in experiment [1] is 79.8% (inactive); in experiment [1] (setting [7]), 61.3%; in experiment [1] (setting [8]), 72.1%; in experiment [3], 133% (inactive). Further, the GFP response relative to DMSO in experiment [2] was 243% (active); in experiment [2] (setting [10]) it was 211%. Besides, the GFP response, % of DMSO in experiment [4] was 101% (inactive); in experiment [5], 100% (inactive); in experiment [5] (setting [7]), 83.4%; in experiment [5] (setting [8]), 97.7%.

Consider `Cc1[nH][nH]c(=O)c1C(c1ccc(-c2ccc(Cl)cc2)o1)c1c(C)[nH][nH]c1=O`, for which the GFP response vs DMSO in experiment [1] was 101% (inactive); in experiment [1] (setting [7]), 102%; in experiment [1] (setting [8]) it was 99.8%; in experiment [3], 114% (inactive). For the same compound, the GFP response relative to DMSO was 188% (active) in experiment [2], 179% in experiment [2] (setting [9]) and 179% in experiment [2] (setting [10]). In addition, the GFP response, % of DMSO in experiment [4] is 103% (inactive); in experiment [5], 101% (inactive); in experiment [5] (setting [7]), 102%; in experiment [5] (setting [8]) it was 95.6%. For the same compound, in experiment [6], the fluorescence change (kMESF span) is 0.2 (inactive).

With `Oc1ccc2ccccc2c1N=Nc1nccs1`, the GFP response vs DMSO in experiment [1] was 101% (inactive); in experiment [1] (setting [7]) it was 98.1%; in experiment [1] (setting [8]) it was 98%; in experiment [3], 116% (inactive). Besides, the GFP response relative to DMSO in experiment [2] was 163% (active); in experiment [2] (setting [9]), 151%; in experiment [2] (setting [10]) it was 165%. Besides, the GFP response, % of DMSO was 89.3% (inactive) in experiment [4], 105% (inactive) in experiment [5], 101% in experiment [5] (setting [7]) and 102% in experiment [5] (setting [8]). The fluorescence change (kMESF span) in experiment [6] is 0.51 (inactive).

As to `COc1ccc2c(c1)c(/C=C/c1cc[n+](C)cc1)cn2C`, the GFP response vs DMSO is 105% (inactive) in experiment [1], 107% in experiment [1] (setting [7]), 106% in experiment [1] (setting [8]) and 162% (inactive) in experiment [3]. The GFP response relative to DMSO in experiment [2] was 136% (inactive); in experiment [2] (setting [9]) it was 143%; in experiment [2] (setting [10]), 134%. The GFP response, % of DMSO was 111% (inactive) in experiment [4], 150% (inactive) in experiment [5], 158% in experiment [5] (setting [7]) and 145% in experiment [5] (setting [8]).

As to `CCCc1cc(NCc2ccccn2)n2nc(C)c(-c3ccccc3)c2n1`, the GFP response vs DMSO in experiment [1] is 108% (inactive); in experiment [1] (setting [7]), 88%; in experiment [1] (setting [8]), 91.2%; in experiment [3], 143% (inactive). Also, the GFP response relative to DMSO in experiment [2] was 172% (active); in experiment [2] (setting [10]), 148%. Besides, the GFP response, % of DMSO was 107% (inactive) in experiment [4], 92.6% (inactive) in experiment [5], 81.7% in experiment [5] (setting [7]) and 77.3% in experiment [5] (setting [8]).

On to `Cc1cc(C)nc(S/C=C/C(=O)c2ccccc2)n1`, for which the GFP response vs DMSO in experiment [1] is 100% (inactive); in experiment [1] (setting [7]), 101%; in experiment [1] (setting [8]) it was 98%; in experiment [3], 121% (inactive). Also, the GFP response relative to DMSO in experiment [2] was 169% (active); in experiment [2] (setting [9]) it was 151%; in experiment [2] (setting [10]), 191%. Also, the GFP response, % of DMSO is 107% (inactive) in experiment [4], 92.2% (inactive) in experiment [5], 98.4% in experiment [5] (setting [7]) and 83.8% in experiment [5] (setting [8]). In addition, the fluorescence change (kMESF span) in experiment [6] is 1.02 (inactive).

As to `O=C(/C=C/Sc1ncn[nH]1)c1ccc(Cl)cc1`, the GFP response vs DMSO is 106% (inactive) in experiment [1], 106% in experiment [1] (setting [7]), 99.8% in experiment [1] (setting [8]) and 114% (inactive) in experiment [3]. Besides, the GFP response relative to DMSO in experiment [2] was 213% (active); in experiment [2] (setting [9]) it was 198%; in experiment [2] (setting [10]), 214%. Moreover, the GFP response, % of DMSO in experiment [4] is 89.5% (inactive); in experiment [5], 110% (inactive); in experiment [5] (setting [7]), 108%; in experiment [5] (setting [8]) it was 104%. In addition, the fluorescence change (kMESF span) in experiment [6] was 2.12 (inactive).

Regarding `O=C(c1ccc(Cl)c([N+](=O)[O-])c1)N1CCN(c2ccccc2)CC1`, the GFP response vs DMSO in experiment [1] is 99.4% (inactive); in experiment [1] (setting [7]), 101%; in experiment [1] (setting [8]), 96.7%; in experiment [3], 102% (inactive). Also, the GFP response relative to DMSO in experiment [2] is 116% (inactive); in experiment [2] (setting [9]), 114%; in experiment [2] (setting [10]) it was 111%. Besides, the GFP response, % of DMSO in experiment [4] was 97.8% (inactive); in experiment [5] it was 95.5% (inactive); in experiment [5] (setting [7]), 101%; in experiment [5] (setting [8]) it was 92.6%. Further, the fluorescence change (kMESF span) in experiment [6] was 2.52 (inactive).

On to `CC(C)(C)C(=O)NC(=S)NNC(=O)c1ccc(-c2ccccc2)cc1`, for which the GFP response vs DMSO is 116% (inactive) in experiment [1], 84.5% in experiment [1] (setting [7]), 104% in experiment [1] (setting [8]) and 141% (inactive) in experiment [3]. Besides, the GFP response relative to DMSO was 228% (active) in experiment [2] and 209% in experiment [2] (setting [10]). The GFP response, % of DMSO was 129% (inactive) in experiment [4], 132% (inactive) in experiment [5], 99.3% in experiment [5] (setting [7]) and 113% in experiment [5] (setting [8]).

As to `Oc1c(N=Nc2ccccn2)ccc2ccccc12`, the GFP response vs DMSO in experiment [1] is 94.8% (inactive); in experiment [1] (setting [7]), 83.8%; in experiment [1] (setting [8]), 87.3%; in experiment [3], 104% (inactive). Besides, the GFP response relative to DMSO was 95.3% (inactive) in experiment [2] and 66% in experiment [2] (setting [10]). In addition, the GFP response, % of DMSO was 84.7% (inactive) in experiment [4], 93.5% (inactive) in experiment [5], 94.6% in experiment [5] (setting [7]) and 81.6% in experiment [5] (setting [8]).

Turning to `COc1ccc(C2c3c(oc4ccccc4c3=O)C(=O)N2CCN2CCOCC2)cc1OC` (centres undefined), the GFP response vs DMSO is 103% (inactive) in experiment [1], 95.3% in experiment [1] (setting [7]), 101% in experiment [1] (setting [8]) and 172% (inactive) in experiment [3]. The GFP response relative to DMSO was 119% (inactive) in experiment [2], 116% in experiment [2] (setting [9]) and 114% in experiment [2] (setting [10]). Moreover, the GFP response, % of DMSO in experiment [4] is 105% (inactive); in experiment [5] it was 129% (inactive); in experiment [5] (setting [7]), 116%; in experiment [5] (setting [8]) it was 113%.

Consider `COc1ccc(C(=O)NC(=S)NNC(=O)CCc2ccccc2)cc1`, for which the GFP response vs DMSO in experiment [1] was 106% (inactive); in experiment [1] (setting [7]), 104%; in experiment [1] (setting [8]), 106%; in experiment [3] it was 116% (inactive). The GFP response relative to DMSO in experiment [2] was 188% (active); in experiment [2] (setting [9]), 173%; in experiment [2] (setting [10]), 189%. Besides, the GFP response, % of DMSO in experiment [4] was 87.7% (inactive); in experiment [5], 101% (inactive); in experiment [5] (setting [7]) it was 104%; in experiment [5] (setting [8]), 93.3%. Besides, the fluorescence change (kMESF span) in experiment [6] was 0.3 (inactive).

As to `Oc1ccc(Br)cc1/C=N/Nc1ccccn1`, the GFP response vs DMSO in experiment [1] is 93.9% (inactive); in experiment [1] (setting [7]), 92.3%; in experiment [1] (setting [8]), 83.8%; in experiment [3], 129% (inactive). Further, the GFP response relative to DMSO in experiment [2] is 263% (active); in experiment [2] (setting [9]) it was 222%; in experiment [2] (setting [10]), 261%. Moreover, the GFP response, % of DMSO is 91% (inactive) in experiment [4], 112% (inactive) in experiment [5], 113% in experiment [5] (setting [7]) and 98% in experiment [5] (setting [8]). Besides, in experiment [6], the fluorescence change (kMESF span) was 1.31 (inactive).
